Measured values from PubChem BioAssay (Tox21).
“And” between values parts separate entries of the source, which are not always exact repeats. Equal entries are not always repeated. Records with an inconclusive call do not appear. Entries that show only a call come without a potency. The source holds several records for some structures; these can differ, active in one and inactive in another. The source made the active and inactive calls. The call rests on the fitted dose curve.
Potency means the concentration at half of the fitted maximal effect.

Assay: p53 small molecule agonists, cell-based qHTS assay with human liver microsomes: qHTS cell viability counter screen (AID 1963579); further: nearly all actives have a fitted effect of over 45% in size
Settings: p53RE-bla HCT-116 viability, ATP luminescence, 16 h, HLM; series mostly up to 66 µM
Excerpt: National Center for Advancing Translational Sciences [NCATS]
Division of Preclinical Innovation [DPI]
U.S. Environmental Protection Agency [EPA]
National Institutes of Environmental Health Sciences [NIEHS]
National Toxicology Program [NTP]
U.S. Food and Drug Administration [FDA]
p53, a tumor suppressor protein, is activated following cellular insult, including DNA damage and other cellular stresses. The activation of p53 regulates cell fate by inducing DNA repair, cell cycle arrest, apoptosis, or cellular senescence. The activation of p53, therefore, is a good indicator of DNA damage and other cellular stresses. […] The activation of the reporter gene under culture conditions can be detected by fluorescence intensity. This cell line was used to screen the Tox21 10K compound library in the condition of presence of human liver microsomes and to identify agonists that activate the p53 signaling pathway after in vitro metabolic activation (Ooka et al., Archive of Toxicology 96:1975-1987, 2022).
Tox21 Assay Protocol Summary:
The p53RE-bla cells were dispensed at 4,000cells/3ul/well in 1536-well black-clear bottom plates. After the assay plates were incubated at 37 C, 5% CO2 incubator for 5 hours, 23 nL of compounds dissolved in DMSO, positive controls or DMSO only was transferred to the assay plate. Following compound addition, 3 uL of human liver microsomes (XenoTech, Kansas City, KS) at final concentration of 0.5 mg/mL and 1uL of B-Nicotinamide adenine dinucleotide 2'-phosphate (NADPH) at final concentration of 0.5 mg/mL were transferred to the assay plate. The plates were incubated at 37 C for 16 hours. 1 uL of LiveBLAzer detection mixture was added to each well and the plates were incubated at room temperature in the dark for 2 h. Fluorescence intensity at 460 and 530 nm emission and 405 nm excitation were measured by an Envision plate reader. For cell viability readout that measures cytotoxicity, 4 ul/well of CellTiter-Glo reagent was added into the assay plates using a Flying Reagent Dispenser. After 30 min incubation at room temperature, the luminescence intensity in the plates was measured using a ViewLux plate reader.
In the case of `O=NN1CCCCCCC1`, the Potency is reported as “inactive”.
For `CCCCCCCCCCCCCCCCn1cc[n+](C)c1`, the Potency was 37.1 µM (active) and inactive and 46.2 µM (active).
In the case of `Nc1c(Cl)cc([N+](=O)[O-])cc1Cl`, the Potency is reported as “inactive”.
With `CCCN(CCOc1c(Cl)cc(Cl)cc1Cl)C(=O)n1ccnc1` the Potency was “inactive”.
In the case of `CC(=O)[O][Hg][c]1ccccc1`, the Potency is reported as 4.04 µM (active) and 5.13 µM (active).
In the case of `ClCc1cccnc1`, the Potency is reported as “inactive”.
For `C=CCN1CC[C@]23CCCC[C@H]2[C@H]1Cc1ccc(O)cc13`, the Potency was “inactive”.
With `CCOC(=S)S` the Potency was “inactive”.
For `[N-]=[N+]=CC(=O)OC[C@H](N)C(=O)O`, the Potency was “inactive”.
For `Cc1ccc(N)cc1`, the Potency was “inactive”.
For `ClCc1ccccc1`, the Potency was “inactive”.
With `O=C/C=C/c1ccccc1` the Potency was “inactive”.
With `OC(c1ccc(Cl)cc1)(c1cncnc1)c1ccccc1Cl` (stereo not given) the Potency was “inactive”.
In the case of `[O]=[Cr](=[O])([OH])[O][Cr](=[O])(=[O])[OH]`, the Potency is reported as 40.7 µM (active).
For `C1CC2OC2CC1C1CO1` (stereo not given), the Potency was “inactive”.
For `C=CCCl`, the Potency was “inactive”.
For `C=CCc1ccccc1O`, the Potency was “inactive”.
With `Fc1cc(Br)ccc1CBr` the Potency was “inactive”.
With `Cc1cc(C)cc(C)c1` the Potency was “inactive”.
In the case of `CCCCCCCCCc1ccc(O)cc1`, the Potency is reported as “inactive”.
With `CCOCN(C(=O)CCl)c1c(C)cccc1CC` the Potency was “inactive”.
With `CCCC[N+]1(C)CCCC1` the Potency was “inactive”.
With `COC(=O)c1ccccc1C(=O)OC` the Potency was “inactive”.
For `OCCCCO`, the Potency was “inactive”.
In the case of `Nc1nc(=S)[nH][nH]1`, the Potency is reported as “inactive”.
For `CCCCSP(=O)(SCCCC)SCCCC`, the Potency was “inactive”.
In the case of `CCC(Cl)[N+](=O)[O-]` (stereo not given), the Potency is reported as “inactive”.
For `O=C(O)CCl`, the Potency was “inactive”.
With `CCOP(=S)(OCC)Oc1ccc2c(C)c(Cl)c(=O)oc2c1` the Potency was “inactive”.
With `C[C@H]1C(=O)O[C@@H]2CCN3CC=C(COC(=O)[C@](C)(O)[C@]1(C)O)[C@H]23` the Potency was “inactive”.
In the case of `O=P(OCCCl)(OCCCl)OCCCl`, the Potency is reported as “inactive”.
With `CN(C)N` the Potency was “inactive”.
For `[O]=[Cr][O][Cr]=[O]`, the Potency was “inactive”.
For `Sc1ccccc1`, the Potency was “inactive”.
With `COc1ccc(N)cc1N` the Potency was “inactive”.
With `CCCCOC(=O)c1ccccc1C(=O)O` the Potency was “inactive”.
With `ClC(Cl)=C(Cl)C(Cl)=C(Cl)Cl` the Potency was “inactive”.
In the case of `O=c1[nH]c(=O)[nH]c(=O)[nH]1`, the Potency is reported as “inactive”.
With `Clc1ccc(C(c2ccc(Cl)cc2)C(Cl)(Cl)Cl)cc1` the Potency was “inactive”.
For `Oc1ccc(Cl)cc1Cc1ccccc1`, the Potency was “inactive and 41.3 µM (active)”.
